# About 83,000 compounds went through this panel and 20% of them were active in at least one assay; those are over-represented in the sample as a whole.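 Negative percent growth values reflect cell death: -40 means 40% of the cells present at the start died, and -100 means all died.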 Calls of active or inactive are those of the source. The calls were made as follows: active = growth percent below 10; inactive = the rest.
# System: SK-MEL-2 melanoma
# Assay: NCI-60 one-dose screen, 48 h (100 = growth as untreated, 0 = no growth, -100 = all killed)
# Conditions: 10 µM unless noted
row,Structure (SMILES),growth
1,O=C(/C=C/CN1CCOCC1)Nc1cc2c(Nc3cccc(Cl)c3F)ncnc2cc1OCCOC(F)F,95.9% (inactive)
2,Cc1oc2nc[nH]c(=O)c2c1C(=O)/C=C/c1ccc(Cl)cc1,55.7% (inactive)
3,CCn1cc(C2NC(=O)c3cc(F)ccc3N2)c2cccc(Cl)c21 (stereo not drawn),17.5% (inactive)
4,CN(C)C/C=C/C(=O)Nc1cc2c(Nc3ccc(F)c(Cl)c3F)ncnc2cc1OCCOC(F)F,44.1% (inactive)
5,CC(=O)Nc1ccc2c(c1)/C(=C\C=C/c1ccc([N+](C)(C)C)cc1)c1ccccc1-2,80.9% (inactive)
6,c1ccc([P+](CCC[P+](c2ccccc2)(c2ccccc2)c2ccccc2)(c2ccccc2)c2ccccc2)cc1,71.1% (inactive)
7,COc1ccc2c(c1)NC(=O)CN2c1nc(C)nc2ccccc12,23.5% (inactive)
8,CCCCCC/C=C\CCCCCCCCOc1ccc(CCOP(=O)(O)OCC[N+](C)(C)C)cc1,91% (inactive)
9,O=C(Nc1ccc(I)cc1)c1cc([N+](=O)[O-])ccc1O,-0.392% (active)
10,NC(=O)c1c(NC(=O)c2ccc3c(c2)OCO3)sc2c1CCC(=O)C2,-57.8% (active)
11,O=C(CNC(=O)c1cccc2ccccc12)Nc1ccccc1Oc1ccccc1,34.8% (inactive)
12,COC12CC(=O)C(C(C)=O)=C(O)C1(C)c1c(O)c(C)c(O)c(C(C)=O)c1O2 (stereo not drawn),41.9% (inactive)
13,O=S(=O)(NCCCNc1nccc(-c2c(-c3ccccc3)nc3sccn23)n1)c1ccc(F)cc1,53.8% (inactive)
14,CCCCOc1nc2c(C)cccc2cc1C1CNC(=O)c2ccccc2N1 (stereo not drawn),62.8% (inactive)
15,C=CCN=C1NC(=O)/C(=C/c2cc(C(C)(C)C)c(O)c(C(C)(C)C)c2)S1,40.1% (inactive)
16,Nc1nc(-c2ccccc2)cs1,82.1% (inactive)
17,CC[C@H](C)[C@@H]1NC(=O)[C@H]([C@@H](C)O)NC(=O)C(Cc2ccccc2)NC(=O)[C@@H]2CCCN2C(=O)C(C(C)C)NC(=O)C(Cc2ccccc2)NC(=O)CNC(=O)[C@@H]2CCCN2C1=O (stereo partly drawn),88.9% (inactive)
18,CCN(CC)CCSc1c2ccc(Cl)cc2nc2ccc(OC)cc12,100% (inactive)
19,Cc1cc2c(C(C)C)c(O)c(O)c(C=NCCCCC(=O)O)c2c(O)c1-c1c(C)cc2c(C(C)C)c(O)c(O)c(C=NCCCCC(=O)O)c2c1O,43.6% (inactive)
20,COc1ccc(Cn2cc(COc3cc(/C=C/C(=O)c4cc(OC)c(OC)c(OC)c4)ccc3OC)nn2)cc1,87.1% (inactive)
21,Cc1ccc(C2=NN(c3ccc(S(=O)(=O)NC(=O)NCc4ccccc4)cc3)C(c3ccc(N(C)C)cc3)C2)c(C)c1 (stereo not drawn),40.9% (inactive)
22,c1ccc2c(c1)Oc1ccccc1C2C1c2ccccc2Oc2ccccc21,92.6% (inactive)
23,COc1ccc(S(=O)(=O)Nc2cc(/C=C\c3cc(OC)c(OC)c(OC)c3)cc(OC)c2OC)cc1OC,36.6% (inactive)
24,COC1=CC(c2ccc[nH]2)=N/C1=C\c1[nH]c(C)c(CCCn2cc(CCCCCCCCC[C@@H]3Cc4cc(O)ccc4C4CC[C@]5(C)[C@@H](O)CC[C@H]5C43)nn2)c1C (stereo partly drawn),69.7% (inactive)

# System: EKVX NSCLC
# Assay: as above
# Conditions: 10 µM unless noted
row,Structure (SMILES),growth
1,CC(C)(C)c1cc(-c2nc3ccc(N4CCN(CCO)CC4)cc3[nH]2)cc(C(C)(C)C)c1O,92.9% (inactive)
2,CCOC(=O)/C=C\C(=O)NC(N)=O,98.8% (inactive)
3,CCC#CC[C@H]1C/C=C2/C(=O)C=C[C@@H]2C/C=C\CCCC(=O)O1,23.7% (inactive)
4,O=C(Cc1c(F)cccc1Cl)Nc1ccc(S(=O)(=O)Nc2ncccn2)cc1,100% (inactive)
5,C=CCc1cc(Cl)cc2c(OC(C)=O)c(C(C)=O)c(-c3ccccc3)nc12,75.5% (inactive)
6,Cc1c(C(=O)NCc2ccccc2)[n+](=O)c2cc(F)ccc2n1[O-],114% (inactive)
7,CCN(CC)S(=O)(=O)c1ccc2[nH]c(=O)cc(C(=O)Nc3ccc(OC)cc3OC)c2c1,166% (inactive)
8,O=C1CCCCN1CCCCC#Cc1ccccc1C#Cc1ccccn1,106% (inactive)
9,COc1ccc2c(c1)C=CC(C#N)N2C(=O)c1ccccc1 (stereo not drawn),49.8% (inactive)
10,CC1(C)OC2COC3(C(=O)O)OC(C)(C)OC3C2O1 (stereo not drawn),97% (inactive)
11,O=C(/C=C/CN1CCOCC1)Nc1cc2c(Nc3cccc(Cl)c3F)ncnc2cc1OCCOC(F)F,29.5% (inactive)
12,Cc1oc2nc[nH]c(=O)c2c1C(=O)/C=C/c1ccc(Cl)cc1,62% (inactive)
13,CCn1cc(C2NC(=O)c3cc(F)ccc3N2)c2cccc(Cl)c21 (stereo not drawn),37.6% (inactive)
14,CN(C)C/C=C/C(=O)Nc1cc2c(Nc3ccc(F)c(Cl)c3F)ncnc2cc1OCCOC(F)F,12.4% (inactive)
15,CC(=O)Nc1ccc2c(c1)/C(=C\C=C/c1ccc([N+](C)(C)C)cc1)c1ccccc1-2,57.7% (inactive)
16,COc1ccc2c(c1)NC(=O)CN2c1nc(C)nc2ccccc12,30.1% (inactive)
17,CCCCCC/C=C\CCCCCCCCOc1ccc(CCOP(=O)(O)OCC[N+](C)(C)C)cc1,95.3% (inactive)
18,O=C(Nc1ccc(I)cc1)c1cc([N+](=O)[O-])ccc1O,39.7% (inactive)
19,NC(=O)c1c(NC(=O)c2ccc3c(c2)OCO3)sc2c1CCC(=O)C2,5.58% (active)
20,O=C(CNC(=O)c1cccc2ccccc12)Nc1ccccc1Oc1ccccc1,26.3% (inactive)
21,CCCCOc1nc2c(C)cccc2cc1C1CNC(=O)c2ccccc2N1 (stereo not drawn),61.9% (inactive)
22,CCN(CC)CCSc1c2ccc(Cl)cc2nc2ccc(OC)cc12,97.1% (inactive)
23,Cc1cc2c(C(C)C)c(O)c(O)c(C=NCCCCC(=O)O)c2c(O)c1-c1c(C)cc2c(C(C)C)c(O)c(O)c(C=NCCCCC(=O)O)c2c1O,38.4% (inactive)
24,c1ccc2c(c1)Oc1ccccc1C2C1c2ccccc2Oc2ccccc21,84.9% (inactive)
